Data taken from PubChem BioAssay (Tox21).
“And” between values parts separate entries of the source, which are not always exact repeats. Equal values may be shown once. Results filed as inconclusive are left out. A call without a number means that no potency is given here. Some structures have more than one record in an assay (separate samples or runs), and their calls can disagree. The source made the active and inactive calls. Unless noted, calls follow the shape of the dose curve; as a rule, active = well fitted cell-killing curve with a large enough effect in the repeat runs; inconclusive = weak or mixed curves, or effect the other way; inactive = flat fitted curve, though single readings scatter.

Molecular target: Estrogen receptor beta (Homo sapiens) (UniProt Q92731)
Sequence (Q92731 whole entry, looked up): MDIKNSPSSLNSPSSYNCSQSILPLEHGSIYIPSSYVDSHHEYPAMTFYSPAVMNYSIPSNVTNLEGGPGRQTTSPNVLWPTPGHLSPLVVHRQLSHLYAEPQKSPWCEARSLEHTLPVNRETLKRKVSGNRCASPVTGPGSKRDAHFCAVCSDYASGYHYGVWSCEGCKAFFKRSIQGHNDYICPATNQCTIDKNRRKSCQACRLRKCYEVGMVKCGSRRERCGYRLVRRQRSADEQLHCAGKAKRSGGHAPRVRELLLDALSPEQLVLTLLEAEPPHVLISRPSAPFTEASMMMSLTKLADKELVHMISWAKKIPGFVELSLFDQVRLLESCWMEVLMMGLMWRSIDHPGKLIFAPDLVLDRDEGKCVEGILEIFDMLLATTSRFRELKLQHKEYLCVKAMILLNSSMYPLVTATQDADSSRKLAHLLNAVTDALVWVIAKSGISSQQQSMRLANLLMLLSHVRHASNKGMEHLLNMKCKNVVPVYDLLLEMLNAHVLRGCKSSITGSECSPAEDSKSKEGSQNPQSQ
Test: qHTS assay to identify small molecule antagonists of the estrogen receptor beta (ER-beta) signaling pathway (AID 1259378; active = well fitted inhibition curve with a large enough effect in the signal ratio in the repeat runs, not every such curve was filed as active; the % refers to the signal ratio)
Conditions: ER-beta-UAS-bla HEK293T, beta-lactamase FRET ratio, 16 h; series mostly up to 92.4 µM
Summary of the method: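 Antagonist mode: compounds added to beta-lactamase reporter HEK293T ER-beta-UAS cells stimulated with E2 (1nM final), 16 hr at 37C. LiveBLAzer B/G FRET substrate, 2 hours room temperature, fluorescence read-out.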
Potency is read from the fitted curve at half-maximal effect.

Row | SMILES | Potency
1 | O=C(O)CC(O)C(=O)O (configuration not stated) | inactive
2 | CCOc1ccc(NC(C)=O)cc1 | inactive
3 | CC(C)C(=O)Nc1ccc([N+](=O)[O-])c(C(F)(F)F)c1 | 54.5 µM (active) and inactive
4 | NC(=O)c1cccnc1 | inactive
5 | COc1ccc(C(Cl)=C(c2ccc(OC)cc2)c2ccc(OC)cc2)cc1 | 433 nM (active) and 668 nM (active)
6 | C=C(C)C(=O)OCC(C)O (configuration not stated) | inactive
7 | O=CC(=O)c1ccccc1 | inactive
8 | O=c1[nH]cc(F)c(=O)[nH]1 | inactive
9 | NS(=O)(=O)c1cc2c(cc1Cl)NCNS2(=O)=O | inactive
10 | CN(C)CCOC(C)(c1ccccc1)c1ccccn1 (configuration not stated) | inactive
11 | CC(C)NCC(O)c1ccc(O)c(O)c1 (configuration not stated) | inactive
12 | Cc1cn([C@H]2C=C[C@@H](CO)O2)c(=O)[nH]c1=O | inactive
13 | C/C=C/C=C/C(=O)O | inactive
14 | Nc1c2c(nc3ccccc13)CCCC2 | inactive
15 | O=S1(=O)OC(c2ccc(O)cc2)(c2ccc(O)cc2)c2ccccc21 | inactive
16 | CCCCCCCC(=O)OCC(COC(=O)CCCCCCC)OC(=O)CCCCCCC | inactive
17 | NS(=O)(=O)O | inactive
18 | Cc1c(C(=O)O)c(O)cc2c1C(=O)c1c(O)c([C@@H]3O[C@H](CO)[C@@H](O)[C@H](O)[C@H]3O)c(O)c(O)c1C2=O | inactive
19 | CC1(C)O[C@@H]2C[C@H]3[C@@H]4CCC5=CC(=O)C=C[C@]5(C)[C@@]4(F)[C@@H](O)C[C@]3(C)[C@]2(C(=O)CO)O1 | inactive
20 | Nc1ccc(S(N)(=O)=O)cc1 | inactive
21 | CN(C)CCOC(c1ccccc1)c1ccccc1 | inactive
22 | CCCCOC(=O)c1ccc(O)cc1 | 19.3 µM (active)
23 | NC1CCCCC1 | inactive
24 | CCN(CC)C(=O)c1cccc(C)c1 | inactive
25 | CNNCc1ccc(C(=O)NC(C)C)cc1 | inactive
26 | OC[C@H]1O[C@H](O[C@]2(CCl)O[C@H](CCl)[C@@H](O)[C@@H]2O)[C@H](O)[C@@H](O)[C@H]1Cl | inactive

Tested on: not listed separately
Test: qHTS assay to identify small molecule agonists of the androgen receptor (AR) signaling pathway in the presence of an antagonist - cell viability counter screen (AID 1259379); also: nearly all actives have a fitted effect of over 25% in size;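 as to activity change, negative = cytotoxicity: MDA-kb2 human breast cancer cells carrying an MMTV luciferase reporter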
Conditions: MDA-kb2 viability, CellTiter-Fluor, 16 h; series mostly up to 92.4 µM
Summary of the method: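 A CellTiter-Fluor read-out measured viability of MDA-kb2 reporter cells (MMTV promoter with AR and GR response elements). Treatment: nilutamide 3.0uM final with compounds at 15 concentrations, 16 hr, 37C, 0% CO2.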

Row | SMILES | Potency
27 | O=C(O)CC(O)C(=O)O (configuration not stated) | inactive
28 | CCOc1ccc(NC(C)=O)cc1 | inactive
29 | NC(=O)c1cccnc1 | inactive
30 | COc1ccc(C(Cl)=C(c2ccc(OC)cc2)c2ccc(OC)cc2)cc1 | inactive
31 | C=C(C)C(=O)OCC(C)O (configuration not stated) | inactive
32 | O=CC(=O)c1ccccc1 | inactive
33 | O=c1[nH]cc(F)c(=O)[nH]1 | inactive
34 | NS(=O)(=O)c1cc2c(cc1Cl)NCNS2(=O)=O | inactive
35 | CN(C)CCOC(C)(c1ccccc1)c1ccccn1 (configuration not stated) | inactive
36 | CC(C)NCC(O)c1ccc(O)c(O)c1 (configuration not stated) | inactive
37 | Cc1cn([C@H]2C=C[C@@H](CO)O2)c(=O)[nH]c1=O | inactive
38 | CCc1nc(N)nc(N)c1-c1ccc(Cl)cc1 | inactive
39 | C/C=C/C=C/C(=O)O | inactive
40 | Nc1c(N=Nc2ccc(-c3ccc(N=Nc4cc(S(=O)(=O)O)c5ccccc5c4N)cc3)cc2)cc(S(=O)(=O)O)c2ccccc12 | 24.3 µM (active)
41 | Nc1c2c(nc3ccccc13)CCCC2 | inactive
42 | O=S1(=O)OC(c2ccc(O)cc2)(c2ccc(O)cc2)c2ccccc21 | 30.6 µM (active) and 19.3 µM (active) and 10.6 µM (active)
43 | CCCCCCCC(=O)OCC(COC(=O)CCCCCCC)OC(=O)CCCCCCC | inactive
44 | NS(=O)(=O)O | inactive
45 | Cc1c(C(=O)O)c(O)cc2c1C(=O)c1c(O)c([C@@H]3O[C@H](CO)[C@@H](O)[C@H](O)[C@H]3O)c(O)c(O)c1C2=O | 18.9 µM (active) and 15.4 µM (active)
46 | CCCCCCCCCCCCCCCC[N+](C)(C)Cc1ccccc1 | 35.5 µM (active) and 55.5 µM (active)
47 | CC1(C)O[C@@H]2C[C@H]3[C@@H]4CCC5=CC(=O)C=C[C@]5(C)[C@@]4(F)[C@@H](O)C[C@]3(C)[C@]2(C(=O)CO)O1 | inactive
48 | Nc1ccc(S(N)(=O)=O)cc1 | inactive
49 | CN(C)CCOC(c1ccccc1)c1ccccc1 | inactive
50 | CCCCOC(=O)c1ccc(O)cc1 | inactive
51 | NC1CCCCC1 | inactive
52 | CCN(CC)C(=O)c1cccc(C)c1 | inactive
53 | CNNCc1ccc(C(=O)NC(C)C)cc1 | inactive
54 | OC[C@H]1O[C@H](O[C@]2(CCl)O[C@H](CCl)[C@@H](O)[C@@H]2O)[C@H](O)[C@@H](O)[C@H]1Cl | inactive

Tested on: not listed separately
Test: qHTS assay to identify small molecule agonists of the estrogen receptor beta (ER-beta) signaling pathway - cell viability counter screen (AID 1259380); also: nearly all actives have a fitted effect of over 30% in size
Conditions: ER-beta-bla HEK293T viability, CellTiter-Glo luminescence, 16 h; series mostly up to 92.4 µM
Summary of the method: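 Cells used were ER-beta-UAS-bla HEK293T in medium with 2% charcoal-stripped FBS. They were treated for 16 hr at 37C. Viability came from CellTiter-Glo luminescence.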

Row | SMILES | Potency | activity change, negative = cytotoxicity
55 | O=C(O)CC(O)C(=O)O (configuration not stated) | inactive | –
56 | CCOc1ccc(NC(C)=O)cc1 | inactive | –
57 | CC(C)C(=O)Nc1ccc([N+](=O)[O-])c(C(F)(F)F)c1 | inactive and 24.3 µM (active) | –
58 | NC(=O)c1cccnc1 | inactive | –
59 | COc1ccc(C(Cl)=C(c2ccc(OC)cc2)c2ccc(OC)cc2)cc1 | inactive | –
60 | C=C(C)C(=O)OCC(C)O (configuration not stated) | inactive | –
61 | O=CC(=O)c1ccccc1 | inactive | –
62 | O=c1[nH]cc(F)c(=O)[nH]1 | 10.1 µM (active) and 12.5 µM (active) and inactive | –
63 | NS(=O)(=O)c1cc2c(cc1Cl)NCNS2(=O)=O | inactive | –
64 | CN(C)CCOC(C)(c1ccccc1)c1ccccn1 (configuration not stated) | inactive | –
65 | CC(C)NCC(O)c1ccc(O)c(O)c1 (configuration not stated) | inactive | –
66 | Cc1cn([C@H]2C=C[C@@H](CO)O2)c(=O)[nH]c1=O | inactive | –
67 | CCc1nc(N)nc(N)c1-c1ccc(Cl)cc1 | 21.7 µM (active) and 18.8 µM (active) | –
68 | C/C=C/C=C/C(=O)O | – | -4.84% [at 8.39 µM] (inactive)
69 | Nc1c2c(nc3ccccc13)CCCC2 | inactive | –
70 | O=S1(=O)OC(c2ccc(O)cc2)(c2ccc(O)cc2)c2ccccc21 | inactive | –
71 | CCCCCCCC(=O)OCC(COC(=O)CCCCCCC)OC(=O)CCCCCCC | inactive | –
72 | NS(=O)(=O)O | inactive | –
73 | Cc1c(C(=O)O)c(O)cc2c1C(=O)c1c(O)c([C@@H]3O[C@H](CO)[C@@H](O)[C@H](O)[C@H]3O)c(O)c(O)c1C2=O | inactive | –
74 | CCCCCCCCCCCCCCCC[N+](C)(C)Cc1ccccc1 | 14.1 µM (active) and 22.1 µM (active) and 11.9 µM (active) | –
75 | CC1(C)O[C@@H]2C[C@H]3[C@@H]4CCC5=CC(=O)C=C[C@]5(C)[C@@]4(F)[C@@H](O)C[C@]3(C)[C@]2(C(=O)CO)O1 | inactive | –
76 | Nc1ccc(S(N)(=O)=O)cc1 | inactive | –
77 | CN(C)CCOC(c1ccccc1)c1ccccc1 | inactive | –
78 | CCCCOC(=O)c1ccc(O)cc1 | inactive | –
79 | NC1CCCCC1 | inactive | –
80 | CCN(CC)C(=O)c1cccc(C)c1 | inactive | –
81 | CNNCc1ccc(C(=O)NC(C)C)cc1 | inactive | –
82 | OC[C@H]1O[C@H](O[C@]2(CCl)O[C@H](CCl)[C@@H](O)[C@@H]2O)[C@H](O)[C@@H](O)[C@H]1Cl | inactive | –
